This is an account of results in article PMC4336329 (PLoS ONE, 2015).

Each structure is given as a SMILES string. Out of some 310,000 compounds screened, about 2,200 (0.71%) showed an effect of 50% or more. The effect is printed as a negative number. What follows is part of a selection rich in strong results, with near analogues and random picks from the rest.

For the test, the target named is human ether-à-go-go-related gene (hERG) potassium channel (human, UniProt Q12809). Put plainly: primary screen, population patch clamp on CHO cells stably expressing hERG; higher = less effect of the substance.
Sequence of human ether-à-go-go-related gene (hERG) potassium channel (Q12809 whole entry, looked up): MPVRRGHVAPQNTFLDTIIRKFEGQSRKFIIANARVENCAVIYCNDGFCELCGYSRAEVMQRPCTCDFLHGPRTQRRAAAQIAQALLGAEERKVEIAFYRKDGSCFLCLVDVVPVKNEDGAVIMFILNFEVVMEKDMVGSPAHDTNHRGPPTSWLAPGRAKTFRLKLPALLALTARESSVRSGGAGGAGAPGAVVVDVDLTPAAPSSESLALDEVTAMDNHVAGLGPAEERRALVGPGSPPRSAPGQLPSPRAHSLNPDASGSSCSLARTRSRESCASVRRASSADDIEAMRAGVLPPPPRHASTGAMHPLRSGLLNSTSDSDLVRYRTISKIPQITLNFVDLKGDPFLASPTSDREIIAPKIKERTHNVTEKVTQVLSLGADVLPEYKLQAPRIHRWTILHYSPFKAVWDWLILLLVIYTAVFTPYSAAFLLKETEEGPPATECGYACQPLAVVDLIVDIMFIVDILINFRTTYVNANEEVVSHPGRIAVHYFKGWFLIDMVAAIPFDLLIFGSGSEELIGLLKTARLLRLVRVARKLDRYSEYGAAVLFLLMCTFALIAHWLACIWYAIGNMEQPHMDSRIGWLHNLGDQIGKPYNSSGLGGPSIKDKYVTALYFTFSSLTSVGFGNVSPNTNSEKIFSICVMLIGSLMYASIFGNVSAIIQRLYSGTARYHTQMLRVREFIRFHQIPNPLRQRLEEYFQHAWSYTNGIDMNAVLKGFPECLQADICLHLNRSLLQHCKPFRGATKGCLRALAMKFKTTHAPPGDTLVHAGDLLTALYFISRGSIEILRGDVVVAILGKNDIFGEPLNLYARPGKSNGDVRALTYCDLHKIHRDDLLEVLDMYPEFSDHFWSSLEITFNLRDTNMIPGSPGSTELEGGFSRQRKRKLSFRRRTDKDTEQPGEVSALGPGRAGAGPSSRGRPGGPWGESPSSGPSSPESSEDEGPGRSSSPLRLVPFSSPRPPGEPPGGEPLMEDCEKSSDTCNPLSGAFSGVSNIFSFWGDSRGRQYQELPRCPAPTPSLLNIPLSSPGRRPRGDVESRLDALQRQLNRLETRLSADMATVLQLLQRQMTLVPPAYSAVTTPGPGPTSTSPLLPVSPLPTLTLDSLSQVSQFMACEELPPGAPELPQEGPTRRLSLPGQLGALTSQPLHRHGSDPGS
As to `COc1cc2c(cc1OC)/C(=C/C#N)NC(C)(C)C2`, the “hERG current change (%, negative = inhibition) at 1uM” value amounted to 7.09%. Take `Cn1c(=O)n(C)c2cc(NS(C)(=O)=O)ccc21`: the “hERG current change (%, negative = inhibition) at 1uM” value is given as 8.26%. For `COC(=O)c1ccccc1NC(=O)CN1CCCCCC1`, the “hERG current change (%, negative = inhibition) at 1uM” value was 16.5%. In the case of `c1ccc2c(c1)OCCOCCOCCO2` it was 13.2%. To `CCn1cc(CN2CCC(n3nccc3NC(=O)c3ccccc3C)CC2)cn1` belongs -14.9%; to `O=C(OCC(=O)N1CCCCC1)c1cccc(NS(=O)(=O)c2ccccc2)c1`, 12.4%; to `Cn1c(C(=O)NC2CCCCC2)cc2c(=O)n3ccccc3nc21`, 13.4%. In the case of `N=c1c(S(=O)(=O)c2ccc(Br)cc2)cc2c(=O)n3ccccc3nc2n1C1CCCC1` it was 14.3%.

Regarding `CC(C)[C@@H]1NC(=O)c2cc([N+](=O)[O-])cc(I)c2NCCC[C@@H](C(N)=O)NC(=O)[C@H](CO)NC1=O`, the “hERG current change (%, negative = inhibition) at 1uM” value was 8.46%.

In the case of `COc1cccc(NC(=O)CSc2nnc(-c3ccoc3C)n2-c2ccccc2)c1`, the “hERG current change (%, negative = inhibition) at 1uM” value is reported as -17.5%. To `Cc1cc(C)cc(OCC(=O)Nc2ccc3c(c2)OCCO3)c1` belongs 15.5%.

Regarding `COc1ccc(N(C(=O)/C=C/c2ccc(OC)c(OC)c2)C2=CC3CCC(C2)N3C)cc1.Cl` (centres unmarked), the “hERG current change (%, negative = inhibition) at 1uM” value worked out at -42.8%. In the case of `COc1ccc(C2=[N+]([O-])C(C)(C)N(O)C2(C)C)cc1` it was 10.1%. To `Cc1cc(C)nc(SCc2n[nH]c(=S)n2C)n1` belongs 7.9%.

As to `Cc1ccccc1N1CCN(CCCOc2ccc3c(C)cc(=O)oc3c2)CC1`, the “hERG current change (%, negative = inhibition) at 1uM” value was -56.2%. To `CN(CC#CCC(c1ccccc1)c1ccccc1)C(C)(C)C.Cl` belongs -56.4%; to `Cc1cccn2c(=O)c3cc(C(=O)NC4CCCC4)c(=N)n(CCc4ccccc4)c3nc12`, -33.8%; to `O=C1CCN(Cc2ccccc2)CCN1[C@H](COc1ccccc1)Cc1ccccc1`, -7.61%. To `CN(C)CCCOC(=O)c1ccc(Cl)cc1Cl.Cl` belongs -7.49%; to `COc1ccccc1CNC(=O)C(CCSC)NS(=O)(=O)c1ccc2c(c1)oc(=O)n2C` (centres unmarked), 15.7%; to `CCC(Oc1ccccc1)C(=O)N(C)CC(=O)N(CC(C)C)c1c(N)n(CC(C)C)c(=O)[nH]c1=O` (centres unmarked), 7.85%.

Turning to `CC1CN(C)C(C)C/C1=N/Oc1ccccc1[N+](=O)[O-].Cl` (centres unmarked), the “hERG current change (%, negative = inhibition) at 1uM” value stood at 2.66%. Take `O=C(Cn1cccc1C(=O)c1ccccc1)NCCCN1CCc2ccccc2C1`: the “hERG current change (%, negative = inhibition) at 1uM” value stood at -41.7%.

`COc1ccccc1CNC(=O)CN1CCC(n2cnc3cc(F)ccc32)CC1`: the “hERG current change (%, negative = inhibition) at 1uM” value is recorded as -59.1%. In the case of `CC(=O)N1CCC(O)(c2cccc(C(F)(F)F)c2)CC1` it was 8.78%; in that of `Cc1cc(C)nc(N2CCC(CNC(=O)CCc3ccccc3)CC2)n1`, 20.4%; in that of `Cc1ccc(Cl)cc1NC(=O)C1CCCN(S(C)(=O)=O)C1` (centres unmarked), 7.81%. To `COCCOc1ccc(C(F)(F)F)cc1NC(=O)c1ccc(C(F)(F)F)cc1` belongs 4.7%. To `Cc1cccn2c(=O)c3cc(C(=O)NCCc4ccccc4)c(=N)n(CCCn4ccnc4)c3nc12` belongs -61.3%; to `CSc1ccc(/C=N/NC(=O)CN2CCN(Cc3ccccc3)CC2)cc1`, -60%; to `Cc1ccccc1N1CCN(Cc2nc(Cc3ccccc3)no2)CC1`, 8.68%.

Take `CCOc1ccc(/C=N/NC(=O)C2CC2)cc1OC`: the “hERG current change (%, negative = inhibition) at 1uM” value is recorded as 19.1%. To `Cc1ccc(S(=O)(=O)N2CCN=C2SCc2ccc(Cl)c(Cl)c2)cc1` belongs 10.2%; to `COCCCn1c(C(=O)Nc2ccc3c(c2)OCO3)cc2c(=O)n3ccccc3nc21`, 13.5%; to `O=C(NCc1ccco1)c1ccc2c(=O)n(Cc3ccco3)c(SCC(=O)N3CCCC3)nc2c1`, -66.9%. On to `Cc1ccc(S(=O)(=O)Cn2nnnc2C(CC(C)C)N2CCN(C(=O)c3ccco3)CC2)cc1.Cl` (centres unmarked), for which the “hERG current change (%, negative = inhibition) at 1uM” value stood at 7.63%. To `O=C(CNC(=O)c1ccccc1F)NCCc1ccc(Cl)cc1Cl` belongs 7.52%; to `Cc1ccc(NC(=O)c2ccsc2)cc1NS(C)(=O)=O`, 15.1%. Turning to `CCc1cc(CNC(=O)c2ccc(OC3CCN(CCc4ccccc4)CC3)cc2)on1`, the “hERG current change (%, negative = inhibition) at 1uM” value is given as -54.4%. Regarding `CCc1ccc(CN2CCC(n3nccc3NC(=O)c3cccc(F)c3)CC2)cc1`, the “hERG current change (%, negative = inhibition) at 1uM” value is listed as -78.3%. To `O=C(CSc1ccc(-c2cccnc2)nn1)N1CCCCC1` belongs 14.1%.
